Pf growth 96h = P. falciparum growth inhibition at 96 hours | P. falciparum luciferase reporter growth, 96 h | Potency, µM (doses to about 28.7 µM), for inactives: top-dose activity change, negative = inhibition, hits mostly inhibitors | 320,000 tested, 6.9% active; further: on the % scale 0 is the no-effect control and ±100 the full control effect
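Cell-based qHTS: luciferase-tagged P. falciparum in erythrocytes (2% hematocrit, 0.05% parasitemia final) incubated with compounds for 96 hours, 37 C, 5% CO2; luciferase detection reagent then added and luminescence measured.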
AMA1-RON2 inh = AMA1-RON2 (P. falciparum) interaction inhibition; AlphaScreen AMA1-biotinylated RON2 peptide binding; Potency, µM (series often up to 58.2 µM), for inactives: at the highest dose activity change, negative = inhibition, hits mostly inhibitors; 360,000 tested, 0.2% active;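 further: 0% = vehicle wells and -100% = peptide control; nearly all actives have a fitted effect of over 45% in size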
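AMA1 (3D7) with his tag at 25 nM final met compounds first, then biotinylated RON2 peptide at 25 nM; detection used donor plus acceptor beads, 10 µg/mL apiece, read by AlphaScreen after 30 min at room temperature.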
Pf growth 48h = inhibits P. falciparum growth in the first generation, 48 h; P. falciparum luciferase growth in erythrocytes, 48 h; Potency, µM (series often up to 28.7 µM), for the others: at the highest dose activity change, negative = inhibition, usual class: inhibitors; 310,000 tested, 5.9% active; further: on the % scale 0 is the no-effect control and ±100 the full control effect
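Luminescence readout; reporter = integrated firefly luciferase in P. falciparum. RBC culture at 2% hematocrit, 0.1% parasitemia final, 37 C/5% CO2; decreased signal taken as growth inhibition.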
NS1 inh = blocks influenza NS1 protein function; Potency, µM (series often up to 46.1 µM), inactives show at the highest dose activity, positive = more growth; AID 2326; 270,000 tested, 0.4% active; calls by dose curve; further: actives are rising curves; nearly all actives have a fitted effect of over 50% in size
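Read-out: OD600 growth recovery of NS1-expressing budding yeast. Cells grown overnight at 30C in -URA glucose medium, washed, resuspended and diluted 1:100 in 2% galactose assay medium, pH 6.0. Same strain lacking NS1 served as positive control.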
Sm TGR block = blocks Schistosoma mansoni thioredoxin glutathione reductase | 360,000 tested, 3% active | Q962Y6 | purified TGR, DTNB reduction, TNB absorbance 405 nm | Potency, µM (titrated, usually from 114 µM), for inactives: top-dose activity change, negative = inhibition, hits mostly inhibitors | AID 485364; further: on the % scale 0 is the no-effect control and ±100 the full control effect; nearly all actives have a fitted effect of over 60% in size
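TGR 20 nM + NADPH 100 uM (dispensed conc.), cpd preinc 15 min RT; start with NADPH (500 uM addition) then DTNB (15 mM addition). Kinetic TNB absorbance, 405 nm filter. Four-parameter Hill fit across titration.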
Numbers without * were called inactive; u = inconclusive; x = no result shown; [ ] = remark or other dose. An excerpt weighted towards active compounds, which were near 11% of everything screened. Unless noted, the call rests on the fitted dose curve; in most records, active means well fitted curve in the direction sought with a large enough effect; inconclusive means small, poorly fitted or top-dose-only effect, or another doubt; inactive means no such curve, though single readings can be large; an effect the other way counts as inactive or inconclusive. Potency means the concentration at half of the fitted maximal effect.

SMILES	Pf growth 96h	AMA1-RON2 inh	Pf growth 48h	NS1 inh	Sm TGR block
Cc1ccc(-n2nnnc2SCC(=O)N2CCc3ccccc3C2)c(C)c1	13µM*	-7%	u	-40%	-5%
Cc1ccc(C)c2[nH]c(=O)c(CN(CCN3CCOCC3)Cc3nnnn3CC3CCCO3)cc12 (stereo not given)	77%	0%	-23%	-6%	20µM*
CC(=O)NCC1CCCN(C(=O)c2ccc(OC3CCN(Cc4ccccn4)CC3)cc2)C1 (stereo not given)	u	75%	10%	-1%	-19%
COc1ccccc1C1CCN(Cc2ccc(Cl)c(Cl)c2)CC1	u	-23%	x	4%	0%
CCOC(=O)c1[nH]c2ccc(OC)cc2c1NC(=O)C(C)N1CCC2(CC1)OCCO2 (stereo not given)	63%	x	u	-6%	-1%
COc1ccccc1Oc1ccc2c(c1)C(=O)N(c1cccc3ncccc13)C2=O	185%	0%	13%	23%	-4%
CCN(C(=O)CSc1nnc(C)c(=O)[nH]1)c1cccc2ccccc12	x	1%	x	x	x
COc1ccc(CC(NC(C)=O)C(=O)NC2CCN(c3nnnn3-c3ccccc3)CC2)cc1OC (stereo not given)	u	x	-6%	1%	-3%[57.1 µM]
O=C1c2ccccc2-c2onc3ccc(N4CCCC4)c1c23	39%	u	9.3µM*	x	18µM*
CC(=O)Oc1ccc(N(C(C)=O)S(=O)(=O)c2ccccc2)c2ccccc12	x	-10%	x	x	x
CCN(c1cccc(C)c1)S(=O)(=O)c1nnc(NC(=O)c2ccco2)s1	u	15%	22%	-4%	25µM*
O=C(Cn1c(=O)c2cccn2c2cccnc21)NCc1cccc(F)c1	x	x	x	x	2%
COc1cccc(N(C(=O)Cn2nnc(-c3ccc(C)o3)n2)C(C(=O)NC(C)(C)C)c2cccs2)c1 (stereo not given)	-19%	19%	13µM*	-15%	4%
CCCNc1nc2ccccc2c(=O)[nH]1	u	5%	-26%	x	-1%
Cc1c(NC(=O)c2ccc(CN3CCc4ccccc4C3)cc2)c(=O)n(-c2ccccc2)n1C	u	16%	u	4%	-2%
O=C(C1CCC1)N1CCN(c2ccnc3cc(Cl)ccc23)CC1	10µM*	-6%	13µM*	-45%	-3%
Cc1ccc2cc(C(c3nnnn3C3CCCC3)N(Cc3ccco3)Cc3cccs3)c(=O)[nH]c2c1 (stereo not given)	u	-12%	x	26%	-29%
Cc1cc(C)cc(NC(=O)CSc2nnc(CNC(=O)c3ccco3)o2)c1	u	10%	7%	-2%	-21%
CCn1c(C)nc([N+](=O)[O-])c1Sc1ccc(F)cc1	10µM*	5%	u	13%	40µM*
O=C(Nc1ncc(Cc2ccc(C(F)(F)F)cc2)s1)c1ccc(-c2cccc([N+](=O)[O-])c2)o1	0.37µM*	55%	u	20%	-5%
N#Cc1c(-c2ccccc2)cc(-c2ccccc2)nc1SCCC(=O)O	u	-7%	28%	-40%	-1%
O=C(Cn1cc(S(=O)(=O)Cc2ccccc2Cl)c2ccccc21)NCc1ccccc1Cl	x	x	x	x	1%
CNS(=O)(=O)c1ccc(NC(=O)c2cc(-c3ccncc3)nc3ccc(Cl)cc23)cc1	44%	-15%	13µM*	1%	-3%
COc1ccc(Br)cc1C(=O)NC(=S)Nc1ccc(CN2CCOCC2)cc1	4.7µM*	-13%	u	-32%	-23%
COCCN(C(=O)C(F)(F)F)C(C(=O)NC1CCCCC1)c1ccco1 (stereo not given)	12µM*	8%	-13%	5%	-22%
SMILES	Pf growth 96h	AMA1-RON2 inh	Pf growth 48h	NS1 inh	Sm TGR block
COc1ccc(/C=C2\SC(=S)N(CCC(=O)NCCCn3ccnc3)C2=O)cc1	u	7%	u	2%	16%
CN1CCc2c(OCC(=O)N3N=C(c4cccs4)CC3c3ccc(F)cc3)cccc2C1=O (stereo not given)	u	-14%	u	13%	u
COc1ccccc1N1CCN(C2CCCN(Cc3cccc(O)c3)C2)CC1 (stereo not given)	1.2µM*	6%	u	-9%	-13%
COc1ccc(OCC(=O)Nc2ccc3c(c2)C(=O)NC3=O)cc1	12µM*	-11%	21%	16%	-4%
CCn1nc2cc(C(=O)NCC34CC5CC(CC(C5)C3)C4)ccc2c1OC	23%	-7%	12µM*	-6%	2%
O=S(=O)(c1ccccc1)N1CCN=C1SCc1cccc(Cl)c1	12µM*	20%	u	-20%	-9%
Cc1ccc(S(=O)(=O)N2CCOC23CCN(C(=O)c2ccc(Cl)cc2Cl)CC3)cc1	24%	-6%	u	-15%	7.9µM*
Cc1c(Cl)cccc1NC(=O)C1C2C=CC(C2)C1C(=O)O (stereo not given)	u	3%	1%	12%	5%
COc1ccc(OC)c(-c2noc(N3CCN(c4cccc(C)c4C)CC3)n2)c1	x	x	x	x	-8%
NCCc1c(-c2ccccc2)n(-c2ccccc2)c2ccccc12	u	u	15µM*	x	4%
N#Cc1ccc(C23CC4CC(CC(C4)C2)C3)[nH]c1=O	3.7µM*	u	u	7%	-24%
O=C(c1ccccc1)c1nn(-c2ccccc2)c2nnc(Cc3ccccc3)c(=O)n12	10µM*	-4%	10µM*	2%	-1%
O=C(c1ccc([N+](=O)[O-])o1)N1CCN(c2nc3c(Cl)cccc3s2)CC1	1µM*	0%	1.3µM*	x	-20%
O=C(NCC1CCCO1)c1cc(-c2ccco2)nc2ccccc12 (stereo not given)	14%	-20%	2%	-12%	35µM*
CCCCCCC(c1c(C)n(C)n(-c2ccccc2)c1=O)c1c(C)n(C)n(-c2ccccc2)c1=O	7%	0%	13µM*	-4%	-9%
CCOC(=O)c1cc2c(C)n(-c3ccc(OCC)cc3)c(C)c2cc(C(=O)OCC)c1=O	u	-5%	u	6%	-1%
Cc1cc(C)c2ccc(N)nc2c1O	196%	53%	4.1µM*	-58%	-13%
CCN(CC)c1ccc(NC(=O)c2ccc(Br)o2)c(C)c1	x	u	7.4µM*	-2%	-16%
Cc1cccc(N2CCN(C(c3ccccc3)c3nnc(-c4ccccc4F)o3)CC2)c1C (stereo not given)	x	x	x	x	9%
O=P(O)(O)OC[C@H]1O[C@](O)(COP(=O)(O)O)[C@@H](O)[C@@H]1O	15%	x	7%	x	x
CN(C)S(=O)(=O)c1ccc(Cl)c(NC(=O)CN2CCNC(=O)C2)c1	-57%	16%	1%	x	2%
